High-throughput results: PubChem, several laboratories
Sampled rows, rich in hits. Any-hit rate of the full collection: about 2.4%.
PfGluPho inh: PfG6PD enzyme inhibitors, primary screen, biochemical, fluorescence intensity, uHTS. glucose-6-phosphate dehydrogenase-6-phosphogluconolactonase (Plasmodium falciparum 3D7). PfGluPho enzyme, NADPH resazurin-diaphorase fluorescence. inhibition, % at 20 µM. 350,000 tested, 0.78% active. AID 504690, 2011;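 active = inhibition reaching at least a set limit at 20 µM in the primary screen, cut at about 59% in these data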;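 also: 0% = DMSO wells with substrate and 100% = DMSO wells lacking glucose-6-phosphate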
CR mimetic SO: reduction of superoxide in aged yeast, primary screen, HTS; S. cerevisiae aged cells, superoxide DHE fluorescence; hits give low values; superoxide response (% of plate mean), % at 10 µM; 330,000 tested, 0.18% active; AID 2690, 2010;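 active = superoxide response under a set limit, about three screen SD below normal, cut at about 65% in these data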;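 also: yeast aged for seven days with compound at 30 °C before DHE staining; 100% = average MFI of all compound-treated wells on the plate with controls excluded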
PfM18AAP inh-1: PfM18AAP inhibitors, malaria aminopeptidase, primary screen, biochemical, QFRET, recombinant enzyme; inhibition, % at 7.35 µM; H-Glu-NHMec fluorogenic cleavage; M18 aspartyl aminopeptidase (Plasmodium falciparum 3D7); AID 1822, 2009; 290,000 tested, 1.2% active;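 active = inhibition above the campaign mean inhibition over all tested compounds plus 3 SD, cut at about 28% in these data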;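 also: 0% = plate median of test compound wells and 100% = 2 mM ZnCl2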
APOBEC3G inh: APOBEC3G DNA deaminase inhibitors, primary screen, biochemical, fluorescence, single-stranded DNA substrate, uHTS | inhibition, % at 20 µM | 330,000 tested, 0.28% active | recombinant A3G, ssDNA deamination FAM/TAMRA fluorescence | DNA dC->dU-editing enzyme APOBEC-3G (Homo sapiens), Q9HC16;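 active = inhibition of at least 40% at 20 µM, with no more than 30% in the related APOBEC3A deaminase screen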;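 also: plate controls were DMSO wells with A3G for no effect and wells lacking A3G enzyme for full effect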
APOBEC3A inh: APOBEC3A ssDNA deaminase inhibitors, primary screen, selectivity assay for APOBEC3G inhibitor project, biochemical, FAM/TAMRA oligo cleavage fluorescence | DNA dC->dU-editing enzyme APOBEC-3A (Homo sapiens), P31941 | recombinant A3A, FAM/TAMRA ssDNA deamination fluorescence | inhibition, % at 20 µM | 330,000 tested, 0.41% active;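 active = at least 40% inhibition at 20 µM here, with at most 30% in a related deaminase screen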;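 also: plate controls were A3A with DMSO for no effect and wells lacking A3A enzyme for full effect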
Target sequence (P31941 whole entry, looked up): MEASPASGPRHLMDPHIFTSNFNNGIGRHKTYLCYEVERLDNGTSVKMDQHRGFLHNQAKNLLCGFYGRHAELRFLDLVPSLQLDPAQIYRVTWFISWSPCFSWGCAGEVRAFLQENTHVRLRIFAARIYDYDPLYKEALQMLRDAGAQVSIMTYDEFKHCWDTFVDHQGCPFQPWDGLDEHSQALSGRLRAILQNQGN
PfM18AAP inh-2: PfM18AAP inhibitors, malaria aminopeptidase, confirmation, biochemical, QFRET, recombinant enzyme, triplicate; shares compounds with PfM18AAP inh-1; H-Glu-NHMec fluorogenic cleavage; inhibition, % at 7.35 µM; 2,400 tested, 28% active;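 active = mean inhibition over replicate wells above the hit cutoff set for the earlier primary screen, cut at about 29% in these data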;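 also: 0% = median of test compound wells and 100% = 2 mM ZnCl2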
CTSL1 counter: cathepsin L1 inhibitors, retest, confirmation, counter-screen for PFM18AAP inhibitor project, biochemical, QFRET, triplicate; shares compounds with PfM18AAP inh-1; purified cathepsin L1, Z-Leu-Arg-MCA fluorescence; inhibition, % at 5.96 µM; 2,400 tested, under 10 active;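 active = average inhibition across replicates above the hit cutoff set in the earlier primary screen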;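 also: 0% = median of test compound wells and 100% = Z-Phe-Ala-diazomethylketone 1 µM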
Target sequence (P07711 whole entry, looked up): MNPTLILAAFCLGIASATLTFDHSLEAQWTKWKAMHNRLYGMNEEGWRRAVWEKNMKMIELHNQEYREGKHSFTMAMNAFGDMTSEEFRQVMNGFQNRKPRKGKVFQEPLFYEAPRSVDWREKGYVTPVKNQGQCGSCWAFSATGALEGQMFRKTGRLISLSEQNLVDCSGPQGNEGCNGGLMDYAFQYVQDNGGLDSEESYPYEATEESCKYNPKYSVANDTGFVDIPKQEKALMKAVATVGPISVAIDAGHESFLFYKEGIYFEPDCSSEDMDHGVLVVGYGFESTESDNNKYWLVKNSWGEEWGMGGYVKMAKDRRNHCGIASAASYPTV
Starred values were filed as active, the others as inactive; nt = no result given.

SMILES	PfGluPho inh	CR mimetic SO	PfM18AAP inh-1	APOBEC3G inh	APOBEC3A inh	PfM18AAP inh-2	CTSL1 counter
CCn1c(N2CCN(CC(=O)c3c(C)n(C)c4ccc(OC)cc34)CC2)nc2c1c(=O)[nH]c(=O)n2C	12	100	-2	5	2	nt	nt
O=Nc1c(O)[nH]c2ccc(Cl)cc12	-16	98	4	-7	-3	nt	nt
COC(=O)c1cccc(Oc2cccc(Cl)n2)c1	1	92	-2	1	6	nt	nt
COc1cc(OC)cc(C(=O)n2cnnc2N)c1	-4	115	53*	0	2	49*	0
COc1ccc(/C=C2\CN(Cc3ccccc3)C/C(=C\c3ccc(OC)c(O)c3)C2=O)cc1O	13	84	45*	-11	-1	3	-1
O=C(COc1ccc(F)cc1)c1c(O)cc(O)cc1O	-12	98	33*	-3	0	23	-1
CCCSc1ccc([C@@H]2[C@H]3C(=O)N(CC)C(=O)[C@H]3[C@]3(C(=O)OC)CCCCN23)cc1	28	104	nt	-3	1	nt	nt
NC(=O)c1c(NC(=O)c2cccnc2)sc2c1CCCCC2	27	107	33*	-8	-4	-35	1
N/C(=N\OC(=O)CC1CCCCC1)c1ccc(Cl)cc1	14	98	-7	-5	-2	nt	nt
O=C(NNC(=O)c1ccc[nH]1)Nc1cccc(C(F)(F)F)c1	-16	78	53*	-5	-1	22	-5
O=C(Nc1cc(Cl)ccc1Cl)Nn1cnnc1	0	102	87*	-9	2	89*	5
O=[N+]([O-])c1cccc(P(=O)(O)c2cccc([N+](=O)[O-])c2)c1	2	118	0	-1	2	nt	nt
Cc1cc(C)cc(NC(=O)Nc2c(Br)cnn2C)c1	-4	95	-2	-3	0	nt	nt
Cc1cc(NC(=O)CSc2nnc(-c3ccco3)o2)no1	1	105	47*	-4	-2	-19	-2
O=[N+]([O-])c1cc2c(cc1/C=N/NS(=O)(=O)c1ccc(Br)cc1)OCO2	43	93	50*	4	-1	13	-2
Cc1ccc(C(C(=O)NC(C)(C)C)N(Cc2cccs2)C(=O)c2csnn2)cc1 (stereo unspecified)	10	103	35*	1	-2	-53	1
Oc1c(Br)cc(/C=N/Nc2ccc(Cl)nn2)cc1Br	18	90	34*	-5	0	-18	0
Fc1cccc(C2NC(=S)NC3=C2N2CCC3CC2)c1 (stereo unspecified)	-13	98	10	7	2	nt	nt
CCOC(=O)CSc1nc2ccc(N3CCOCC3)cc2c(=O)n1Cc1ccc2c(c1)OCO2	nt	102	37*	14	6	-17	-2
CCc1c(O)nc(SCC(=O)Nc2ccccc2)n(-c2ccccc2C)c1=O	-21	nt	nt	nt	nt	nt	nt
S=C(NN=C(c1ccccc1)c1ccccn1)N(Cc1ccccn1)Cc1ccccn1	47	nt	nt	nt	nt	nt	nt
COCc1cc(C)nc(SCC(=O)Oc2ccccc2)c1C#N	-4	124	1	-1	-3	nt	nt
Cc1ncc(CO)c(/C=N/NC(=O)c2ccccc2Br)c1O	-7	99	35*	-5	-2	-14	4
COC(=O)c1sc(NC(=O)C2CCCO2)c(C(=O)OC)c1C (stereo unspecified)	-5	87	-1	-6	-7	nt	nt
O=C(O)CCC(=O)Nc1ccc(N2CCCCCC2)cc1	6	123	44*	-3	-3	-1	1
SMILES	PfGluPho inh	CR mimetic SO	PfM18AAP inh-1	APOBEC3G inh	APOBEC3A inh	PfM18AAP inh-2	CTSL1 counter
O=C(OCC(=O)N1CCC(c2ccccc2)=N1)c1ccc([N+](=O)[O-])s1	6	112	nt	-5	0	nt	nt
COc1ccccc1/C=C/C=N/NC(=O)c1ccccn1	0	96	5	-4	0	nt	nt
O=C1NC(=O)/C(=C\c2ccc(O)cc2O)S1	-1	110	90*	11	13	86*	2
O=C(Cc1ccc(Cl)cc1)NNC(=S)NC(=O)c1cccnc1	-14	113	50*	37	2	-16	3
Nn1cnnc1N/N=C/c1ccc(F)cc1	45	99	42*	-4	-5	-21	-2
O=c1cc2c(=O)oc3cc(O)c(O)oc3c2c(O)c1O	12	nt	59*	nt	nt	31*	-4
Cc1ccc(C(=O)C(NC(=O)c2ccco2)Nc2sc3c(c2C(N)=O)CCCC3)cc1 (stereo unspecified)	nt	99	40*	-11	-3	-27	-8
C=CCn1c(C(C)NC(=O)c2ccc(C)cc2)n[nH]c1=S (stereo unspecified)	9	87	27	6	1	nt	nt
CCN(C(=O)COC(=O)/C=C/c1nc2ccccc2s1)c1c(N)n(Cc2ccccc2)c(=O)[nH]c1=O	-5	nt	nt	nt	nt	nt	nt
C=CCOc1ccc(CNc2ccc3[nH]c(=O)[nH]c3c2)cc1	42	106	-67	-10	-1	nt	nt
CCCN(CCC)C(=O)C(c1ccccc1)C1(O)CCCCC1 (stereo unspecified)	-3	nt	nt	nt	nt	nt	nt
O=c1[nH]c(=S)[nH]c2c1CN(Cc1ccc(F)cc1)CC2	-3	80	37*	-4	-8	9	5
CC(C)(C)c1ccc(O)c(N=Cc2cc(Br)ccc2O)c1	23	96	56*	3	-7	88*	-3
O=C(CCC(=O)OCC(=O)c1ccc([N+](=O)[O-])cc1)NC1CCCCC1	43	108	34*	-2	0	-8	-12
CCOC(=O)/C(=C/C=C1\Sc2ccccc2N1CC)C(C)=O	37	95	43*	-22	-12	-37	0
O=C(C/C=N\OCc1ccc([N+](=O)[O-])cc1)Nc1ccccc1	17	91	33*	0	2	-33	-1
CCN(CC)C(=O)CCSc1nnc(-c2ccncc2)o1	-20	100	2	-2	0	nt	nt
Cc1ccc(S(=O)(=O)N2CCN(C(=O)Cn3nc(C)c([N+](=O)[O-])c3C)CC2)cc1	11	100	nt	-1	-1	nt	nt
CN1/C(=C/c2cccc[n+]2CCO)Sc2ccccc21	-5	117	-6	41	93	nt	nt
O=C1S/C(=C\C=C\c2ccco2)C(=O)N1c1ccc(O)cc1	26	87	39*	56	68	-39	11
COc1ccc(CC(=O)OCC(=O)NCc2ccc(C)cc2)cc1OC	5	98	nt	0	3	nt	nt
C=CCN(CC=C)C(=O)c1c(OC)cccc1OC	-9	109	-1	1	2	nt	nt
N#C/C(=C/c1ccc(O)c(O)c1)C(=O)NCc1ccc(Cl)cc1	-12	88	38*	10	-6	5	0
